Test results taken from PubChem BioAssay.
Activity calls are given as the source filed them. The rule behind the calls is not given here.

Biological target: L-lactate dehydrogenase (Plasmodium falciparum (isolate CDC / Honduras)) (UniProt Q27743)
Sequence (Q27743 whole entry, looked up): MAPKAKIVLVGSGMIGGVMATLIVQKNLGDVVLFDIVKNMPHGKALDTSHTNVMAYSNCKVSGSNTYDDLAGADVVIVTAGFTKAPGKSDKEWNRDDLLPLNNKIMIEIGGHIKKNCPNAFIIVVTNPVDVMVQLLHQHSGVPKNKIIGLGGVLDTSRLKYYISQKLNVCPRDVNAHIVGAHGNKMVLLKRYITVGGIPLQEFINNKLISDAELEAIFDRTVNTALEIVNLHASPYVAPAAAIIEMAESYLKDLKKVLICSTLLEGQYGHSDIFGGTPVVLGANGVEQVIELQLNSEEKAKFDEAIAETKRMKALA
Assay: PfLDH activity inhibition – cell lysate, 3D7 strain, counter-screen for P. falciparum growth inhibition project (AID 2304);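 note: 0% = vehicle and 100% = reference inhibitor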
Conditions: P. falciparum 3D7 crude extract, LDH APAD/NBT absorbance; at 2 µM; hits give high values
With `Cc1cccc2[nH]c(-c3cccc(-c4cccc(CNCc5cccc(N)c5)c4)c3)nc12` the inhibition was 1% (inactive).
For `Cc1ccc(-n2[nH]c(C)c(N=Nc3cccc(-c4cccc(NC(=O)OC(C)(C)C)c4)c3O)c2=O)cc1C`, the inhibition was -4% (inactive).
In the case of `O=C(Nc1ccc(NC2=NCCN2)cc1)Nc1ccc(NC2=NCCN2)cc1`, the inhibition is reported as -1% (inactive).
In the case of `CCn1c(-c2nonc2N)nc2cnc(Oc3cccc(NC(=O)c4ccc(OCCN5CCCC5)cc4)c3)cc21`, the inhibition is reported as 2% (inactive).
In the case of `CC[C@H](C)CNC(=O)c1cncc(-c2cccc(CNCCCc3ccccc3)c2)c1`, the inhibition is reported as 1% (inactive).
With `COc1ccc(-c2cccc(NC(=O)c3cccc(Cl)c3)c2)cc1CN1CCCN(C)CC1` the inhibition was 6% (inactive).
In the case of `Cc1cccc2[nH]cc(C3CCN(CCC4CCN(C(=O)/C=C/c5ccc(Cl)c(Cl)c5)CC4)CC3)c12`, the inhibition is reported as 2% (inactive).
With `Cc1ccc(-c2noc(COc3ccccc3C(=O)NC3CCCC3)n2)cc1` the inhibition was -4% (inactive).
In the case of `COc1ccc(NC(=O)[C@H](Cc2ccccc2)Nc2cc(C)nc(NCc3ccccc3C)n2)cc1`, the inhibition is reported as 2% (inactive).
For `CC1CCCN1Cc1cccc(-c2ccc(C(=O)NCCOc3ccccc3)s2)c1` (stereo not given), the inhibition was -3% (inactive).
For `COc1ccc(-c2cccc(NC(=O)c3ccc(Cl)cc3)c2)cc1CN1CCNCC1`, the inhibition was -3% (inactive).
For `CC(C)(C)Cn1cc(-c2ccc(C(=O)NCCc3ccc(S(C)(=O)=O)cc3)cc2)c(N)n1` (tested in a mixture with another compound), the inhibition was -1% (inactive).
With `CCCC[C@@H](C(=O)NCCc1ccc(Cl)cc1)N1C(=O)CCC1C(=O)Nc1ccc(Cl)c(Cl)c1` (stereo not given in full) the inhibition was 2% (inactive).
For `COc1ccc(-c2csc(NC(=O)CCC(=O)O)n2)cc1OC`, the inhibition was 5% (inactive).
For `CCN(CC)CCOc1ccc(C(O)(C#CC(O)(c2ccc(C)cc2)c2ccc(OCCN(CC)CC)cc2)c2ccc(C)cc2)cc1` (stereo not given), the inhibition was 6% (inactive).
With `COCc1nc(-c2ccccc2)nc(N2CCN(C(=O)NC(C)C)CC2)c1Cc1ccccc1F` the inhibition was -3% (inactive).
With `CN(C)c1ccc(-c2csc(C(=O)NCC3CCN(CCC(C)(C)C)C3)c2)cc1` (stereo not given) the inhibition was 4% (inactive).
In the case of `N#Cc1ccc(-c2cnc3ccc(NCc4ccc(S(N)(=O)=O)cc4)nn23)cc1`, the inhibition is reported as 5% (inactive).
With `O=C(N[C@@H]1C[C@H]1c1ccccc1)N(CCCn1ccnc1)Cc1csc(-c2ccc(CNCc3ccccc3)cc2)n1` the inhibition was 2% (inactive).
For `Cc1nnc2c(NC(=O)/C=C/c3ccc(OC(F)(F)F)cc3)cc3cc(Cl)ccc3n12`, the inhibition was 4% (inactive).
With `CCn1c(C(C)C)cc2c3c(N)nc(N)nc3ccc21` the inhibition was 2% (inactive).
For `Cc1cccc2[nH]c(-c3ccc(-c4ccc(NC(=O)Nc5ccc(Cl)cc5)cc4)s3)nc12`, the inhibition was 7% (inactive).
With `CCCCN1CCN(CCCCNc2c3ccccc3nc3ccccc23)CC1` the inhibition was 4% (inactive).
For `NC(=NCCCCC1CCCCC1)c1cccc(C(N)=NCCCCC2CCCCC2)n1`, the inhibition was 3% (inactive).
In the case of `O=C1OC(c2ccccc2)(c2ccccc2)CN1CC1CCN(Cc2ccc(O)c(Cl)c2)CC1`, the inhibition is reported as -1% (inactive).
In the case of `CCn1c(Sc2ccc(C#N)c([N+](=O)[O-])c2)nnc1-c1cccc(Cl)c1`, the inhibition is reported as -2% (inactive).

Tested on: not listed separately
Assay: inhibition of 3D7 malaria parasite growth – strain 3D7 (AID 2306);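 note: 0% = DMSO wells and 100% = chloroquine plus artemisinin control wells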
Conditions: P. falciparum 3D7 erythrocytic growth, LDH absorbance, 72 h; at 2 µM; hits give high values
In the case of `CC(C)c1ccc(CN(C)CCCCNC(=O)c2ccc(NC(=O)c3ccc(Cl)cc3)cc2)cc1`, the growth inhibition is reported as 92% (active).
With `CC(C)n1c(C2CCN(CC3CCN(C(=O)/C=C/c4ccc(Cl)c(Cl)c4)CC3)CC2)nc2ccccc21` the growth inhibition was 94% (active).
In the case of `Cn1nc(C(F)(F)F)c(-c2ccc(F)cc2)c1NC(=O)Nc1ccc(F)cc1F`, the growth inhibition is reported as 100% (active).
For `COc1cccc2sc(N3CCN(C(=O)c4ccc([N+](=O)[O-])o4)CC3)nc12`, the growth inhibition was 95% (active).
In the case of `COc1ccc2nccc(NC(=O)CNCc3ccc(-c4ccccc4)cc3)c2c1`, the growth inhibition is reported as 101% (active).
In the case of `O=C(Nc1ccc(Cn2ncc(N3CCCNCC3)c(Cl)c2=O)cc1)Nc1cc(Cl)cc(Cl)c1`, the growth inhibition is reported as 91% (active).
For `COc1cc(C(=O)Nc2nc3ccccc3[nH]2)ccc1OCC(=O)Nc1cccc(C(F)(F)F)c1`, the growth inhibition was 100% (active).
With `O=C(NCC1CC1)C1CCN(C(c2ccccc2)c2ccc(Cl)c(Cl)c2)CC1` (stereo not given) the growth inhibition was 97% (active).
With `CN1CCN(CCCN(Cc2cccc(-c3cccc(CNCCc4ccccc4)c3)c2)C(=O)Nc2ccccc2)CC1` the growth inhibition was 97% (active).
With `O=C(Nc1ccc(F)c(C(F)(F)F)c1)N[C@H]1CCN(CCCCCNC(=O)[C@@H]2C[C@H]2c2ccc(Cl)c(Cl)c2)C1` the growth inhibition was 90% (active).
In the case of `CC(Cc1ccc(OCc2ccccc2)cc1)Nc1nc2ccccc2c(=O)[nH]1` (stereo not given), the growth inhibition is reported as 98% (active).
For `CCCCCCP(=O)(COc1ccc(CCN(CC(O)COc2cccc3[nH]c(C(N)=O)cc23)CC(O)COc2cccc3[nH]c(C(N)=O)cc23)cc1)OCCCC` (stereo not given), the growth inhibition was 99% (active).
With `Cc1cc(N[C@@H](CC(C)C)C(=O)NCCOc2ccccc2)nc(Nc2ccccc2)n1` the growth inhibition was 93% (active).
In the case of `Cc1cccc2[nH]c(-c3cccc(-c4cccc(CNCc5cccc(N)c5)c4)c3)nc12`, the growth inhibition is reported as 101% (active).
With `Cc1ccc(-n2[nH]c(C)c(N=Nc3cccc(-c4cccc(NC(=O)OC(C)(C)C)c4)c3O)c2=O)cc1C` the growth inhibition was 94% (active).
For `O=C(Nc1ccc(NC2=NCCN2)cc1)Nc1ccc(NC2=NCCN2)cc1`, the growth inhibition was 88% (active).
For `CCn1c(-c2nonc2N)nc2cnc(Oc3cccc(NC(=O)c4ccc(OCCN5CCCC5)cc4)c3)cc21`, the growth inhibition was 92% (active).
For `CC[C@H](C)CNC(=O)c1cncc(-c2cccc(CNCCCc3ccccc3)c2)c1`, the growth inhibition was 95% (active).
With `COc1ccc(-c2cccc(NC(=O)c3cccc(Cl)c3)c2)cc1CN1CCCN(C)CC1` the growth inhibition was 101% (active).
For `Cc1cccc2[nH]cc(C3CCN(CCC4CCN(C(=O)/C=C/c5ccc(Cl)c(Cl)c5)CC4)CC3)c12`, the growth inhibition was 91% (active).
For `Cc1ccc(-c2noc(COc3ccccc3C(=O)NC3CCCC3)n2)cc1`, the growth inhibition was 89% (active).
In the case of `COc1ccc(NC(=O)[C@H](Cc2ccccc2)Nc2cc(C)nc(NCc3ccccc3C)n2)cc1`, the growth inhibition is reported as 101% (active).
In the case of `CC1CCCN1Cc1cccc(-c2ccc(C(=O)NCCOc3ccccc3)s2)c1` (stereo not given), the growth inhibition is reported as 83% (active).
In the case of `COc1ccc(-c2cccc(NC(=O)c3ccc(Cl)cc3)c2)cc1CN1CCNCC1`, the growth inhibition is reported as 96% (active).
With `CC(C)(C)Cn1cc(-c2ccc(C(=O)NCCc3ccc(S(C)(=O)=O)cc3)cc2)c(N)n1` (tested in a mixture with another compound) the growth inhibition was 86% (active).
With `CCCC[C@@H](C(=O)NCCc1ccc(Cl)cc1)N1C(=O)CCC1C(=O)Nc1ccc(Cl)c(Cl)c1` (stereo not given in full) the growth inhibition was 95% (active).
With `COc1ccc(-c2csc(NC(=O)CCC(=O)O)n2)cc1OC` the growth inhibition was 94% (active).
For `CCN(CC)CCOc1ccc(C(O)(C#CC(O)(c2ccc(C)cc2)c2ccc(OCCN(CC)CC)cc2)c2ccc(C)cc2)cc1` (stereo not given), the growth inhibition was 97% (active).
For `COCc1nc(-c2ccccc2)nc(N2CCN(C(=O)NC(C)C)CC2)c1Cc1ccccc1F`, the growth inhibition was 96% (active).
In the case of `CN(C)c1ccc(-c2csc(C(=O)NCC3CCN(CCC(C)(C)C)C3)c2)cc1` (stereo not given), the growth inhibition is reported as 87% (active).
For `N#Cc1ccc(-c2cnc3ccc(NCc4ccc(S(N)(=O)=O)cc4)nn23)cc1`, the growth inhibition was 98% (active).
For `O=C(N[C@@H]1C[C@H]1c1ccccc1)N(CCCn1ccnc1)Cc1csc(-c2ccc(CNCc3ccccc3)cc2)n1`, the growth inhibition was 96% (active).
For `Cc1nnc2c(NC(=O)/C=C/c3ccc(OC(F)(F)F)cc3)cc3cc(Cl)ccc3n12`, the growth inhibition was 94% (active).
With `CCn1c(C(C)C)cc2c3c(N)nc(N)nc3ccc21` the growth inhibition was 92% (active).
With `Cc1cccc2[nH]c(-c3ccc(-c4ccc(NC(=O)Nc5ccc(Cl)cc5)cc4)s3)nc12` the growth inhibition was 101% (active).
In the case of `CCCCN1CCN(CCCCNc2c3ccccc3nc3ccccc23)CC1`, the growth inhibition is reported as 100% (active).
In the case of `NC(=NCCCCC1CCCCC1)c1cccc(C(N)=NCCCCC2CCCCC2)n1`, the growth inhibition is reported as 100% (active).
In the case of `O=C1OC(c2ccccc2)(c2ccccc2)CN1CC1CCN(Cc2ccc(O)c(Cl)c2)CC1`, the growth inhibition is reported as 98% (active).
In the case of `CCn1c(Sc2ccc(C#N)c([N+](=O)[O-])c2)nnc1-c1cccc(Cl)c1`, the growth inhibition is reported as 95% (active).
